Values quoted from earlier work in PubChem BioAssay AID977611.
Among all 3,900 compounds or so, about 3,900 (100%) were called active. The limit is not given here; nearly all actives have Kd up to about 4200 µM. The set was probably picked from earlier hits. The list shows a part of the results. Where a SMILES comes first, the peptide text is derived from it. Square brackets hold non-standard residues; d marks the D form. Residues, ends and D or L forms follow the SMILES beside them. Peptide text beside a SMILES is read from it. [ ]: non-standard residue; d: D form. Orn(CH(NH2)2) = NC(N)NCCC[C@H](N)C(=O)O

Assay: PubChem AID 977611
Conditions: PDB protein-ligand complexes, literature Kd

H-AIIGLMVGGVV-OH
Kd (protein: ponezumab Fab, PDB entry 3u0t): 0.0003 µM (active)

CC[C@H](C)[C@H](NC(=O)[C@@H](N)CC(=O)O)C(=O)N[C@@H](CC(=O)O)C(=O)N[C@H](C(=O)N[C@@H](CCSC)C(=O)NCC(=O)N[C@@H](CC(C)C)C(=O)O)C(C)C (H-DIDVMGL-OH)
Kd (protein: Rhodopsin, PDB entry 4pxf): 800 µM (active)

CC(C)C[C@@H](C=O)NC(=O)[C@H](CC(C)C)NC(=O)[C@@H]1CCCN1C(=O)[C@H](CCCCN)NC(=O)[C@@H]1CCCN1C(=O)[C@H](C)NC(=O)[C@@H](NC(=O)[C@@H]1CCCN1C(=O)[C@H](CCCNC(N)N)NC(=O)[C@@H]1CCCN1C(=O)[C@@H]1CCCN1C(=O)[C@@H]1CCCN1)[C@@H](C)O (H-PPP[Orn(CH(NH2)2)]PTAPKPLL-aldehyde)
Kd (protein: Mona/GadsSH3C, PDB entry 2w10): 0.17 µM (active)

CC(C)C[C@H](NC(=O)[C@@H]1CCCN1C(=O)[C@H](CCCNC(N)N)NC(=O)[C@@H]1CCCN1C(=O)[C@@H]1CCCN1)C(=O)N1CCC[C@H]1C(=O)N[C@H](C(=O)N[C@@H](C)C(=O)N1CCC[C@H]1C(=O)NCC(=O)N[C@@H](CO)C(=O)N[C@@H](CO)C(=O)N[C@@H](CCCCN)C(=O)N[C@H](C(=O)O)[C@@H](C)O)C(C)C (H-PP[Orn(CH(NH2)2)]PLPVAPGSSKT-OH)
Kd (protein: Fny(SH3 domain, 82 - 148), PDB entry 1azg): 16 µM (active)

CC(C)C[C@H](NC(=O)[C@@H](NC(=O)[C@@H]1CCCN1C(=O)[C@@H]1CCCN1C(=O)[C@@H]1CCCN1)[C@@H](C)O)C(=O)N1CCC[C@H]1C(=O)N[C@@H](CCCCN)C(=O)N1CCC[C@H]1C(=O)N[C@@H](C)C(=O)N[C@@H](C)C(=O)N1CCC[C@H]1C(=O)O (H-PPPTLPKPAAP-OH)
Kd (protein: Nebulette, PDB entry 4f14): 12.9 µM (active)

H-PPPLPP-OH
Kd (protein: WW domain of Formin-binding protein 11(FBP11), PDB entry 1ywi): 371 µM (active)

O=C(O)CNC(=O)[C@@H]1CCCN1C(=O)[C@@H]1CCCN1C(=O)CNC(=O)[C@@H]1CCCN1C(=O)[C@@H]1CCCN1C(=O)CNC(=O)[C@@H]1CCCN1C(=O)[C@@H]1CCCN1 (H-PPGPPGPPG-OH)
Kd (protein: PROLYL 4-HYDROXYLASE SUBUNIT ALPHA-1, PDB entry 4bt9): 144 µM (active)

O=C(O)[C@@H]1CCCN1C(=O)[C@@H]1CCCN1C(=O)[C@@H]1CCCN1C(=O)[C@@H]1CCCN1C(=O)[C@@H]1CCCN1C(=O)[C@@H]1CCCN1C(=O)[C@@H]1CCCN1C(=O)[C@@H]1CCCN1C(=O)[C@@H]1CCCN1 (H-PPPPPPPPP-OH)
Kd (protein: PROLYL 4-HYDROXYLASE SUBUNIT ALPHA-1, PDB entry 4btb): 9.8 µM (active)

COC(=O)c1cccc2[nH]ccc12
Kd (protein: DNA REPAIR AND RECOMBINATION PROTEIN RADA, PDB entry 4b35): 1300 µM (active)

CC1C(=O)OC2=C1C=COC2 (configuration not stated)
Kd (protein: Hydrolase, alpha/beta fold family protein, PDB entry 4jym): 9.05 µM (active)

C=C(C)/C=C/[C@H]1[C@@H](C)CCCC1(C)C
Kd (protein: Cellular Retinal Binding Protein, PDB entry 4ciz): 0.051 µM (active)

CC(C)C(=O)C[N+]1=C2N=C(N3CCOC[C@H]3C)CC(=O)N2CC[C@H]1C(F)(F)F
Kd (protein: PHOSPHATIDYLINOSITOL 3-KINASE CATALYTIC SUBUNIT TYPE 3 Vsp34, PDB entry 4uwl): 0.0027 µM (active)
